# PubChem BioAssay
# Activity calls are given as the source filed them. Unless noted, the rule behind the calls is not given here.
# Assays:
# [1] = test system: XIP peptide (Xip251-270) binding; test: small-molecule binders of XIP peptide, primary screen, biochemical, small-molecule microarray, fluorescence 635/667 nm, 0.1 µg/mL protein (AID 1182); details: fluorescent protein binding, 635 nm, higher = more signal, called active from +8 up or from −8 down
# [2] = test system: XIP peptide (Xip251-270); test: small-molecule binders of XIP peptide, primary screen, biochemical, small-molecule microarray, fluorescence 635/667 nm, 0.5 µg/mL protein (AID 1183); details: small-molecule microarray binding, fluorescence 635 nm; higher = more signal
# [3] = Plasmodium falciparum growth inhibition, primary screen, strain 3D7, DAPI fluorescence, 100 nL (AID 1184);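 note: parasites grown inside human red blood cells in medium with human serum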; details: P. falciparum 3D7 growth, 3 d, higher = more signal
# [4] = molecular target: Homeobox protein Hox-A13 (Mus musculus) (UniProt Q62424); test: inhibitors of HoxA13-DNA binding, primary screen, biochemical, fluorescence polarization, labeled oligonucleotide (AID 1185); details: 15 min, higher = more signal, called active from +8 up or from −8 down
# [5] = inhibitors of hydroxyurea-induced Chk1 phosphorylation, primary screen, imaging, HeLa, phospho-Chk1 antibody, percent positive cells (AID 1186); details: hydroxyurea-induced phospho-Chk1 immunofluorescence imaging, higher = more signal
# [6] = inhibitors of hydroxyurea-induced Chk1 phosphorylation, primary screen, imaging, HeLa, phospho-Chk1 nuclear intensity (AID 1187); details: hydroxyurea-induced phospho-Chk1 immunofluorescence imaging, higher = more signal
# Sequence of Homeobox protein Hox-A13 (Mus musculus) (Q62424 whole entry, looked up): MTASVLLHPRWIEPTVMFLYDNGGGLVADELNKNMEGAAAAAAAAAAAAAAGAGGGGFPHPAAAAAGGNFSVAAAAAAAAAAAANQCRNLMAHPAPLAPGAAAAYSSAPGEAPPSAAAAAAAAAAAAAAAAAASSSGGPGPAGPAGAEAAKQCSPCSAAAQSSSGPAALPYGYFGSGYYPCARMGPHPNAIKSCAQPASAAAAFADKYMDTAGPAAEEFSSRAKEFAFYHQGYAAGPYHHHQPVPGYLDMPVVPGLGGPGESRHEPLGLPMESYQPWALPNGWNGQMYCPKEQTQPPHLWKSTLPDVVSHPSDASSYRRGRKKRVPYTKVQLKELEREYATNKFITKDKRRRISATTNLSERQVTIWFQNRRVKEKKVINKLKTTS
Structure (SMILES),composite z-score [1],composite z-score [2],z-score [3],z-score [4],z-score [5],z-score [6]
CCN(CC)c1ccc(N2CC=CC34O[C@@H]5/C=C\CCCOC(=O)C5[C@H]3C(=O)N(C(CO)C(C)C)[C@@H]4C2=O)cc1 (stereo not given in full),1.05 (inactive),0.559,0.604,-6.07 (inactive),0.169 (inactive),-0.0477 (inactive)
COC(=O)[C@@]1(Cc2ccc(OC)cc2)[C@H]2c3cc(C(=O)N4CCCC4)n(Cc4ccccn4)c3C[C@H]2CN1C(=O)c1ccccc1,-0.22 (inactive),0.329,-1.43,-5.86 (inactive),0.613 (inactive),0.451 (inactive)
COC(=O)c1ccc(C23CC2(C(NP(=O)(c2ccccc2)c2ccccc2)c2ccccc2)C3)cc1 (stereo not given),0.946 (inactive),0.474,-1.35,-3.76 (inactive),-1.54 (inactive),-1.34 (inactive)
Cc1ccc(S[C@]2(C(=O)NCC(C)C)CC(=O)N(Cc3ccccc3)[C@@H]2c2ccc(CO)cc2I)cc1,0.0656 (inactive),0.292,-0.769,-3.29 (inactive),0.292 (inactive),0.556 (inactive)
[N-]=[N+]=NCc1ccccc1C[C@]1(C(=O)O)N=C(c2ccc(OCCCO)cc2)O[C@H]1c1ccccc1CN=[N+]=[N-],0.218 (inactive),0.746,-0.507,-4.69 (inactive),-0.0136 (inactive),0.306 (inactive)
C=C(C(=O)CC[C@H](OC(C)=O)c1ccc(OCCO)cc1)C(C)C,0.0512 (inactive),0.601,-2.57,-3.14 (inactive),0.772 (inactive),-0.0365 (inactive)
CCOC(=O)C1=CCC(C(C)(C)C)N(S(=O)(=O)c2ccc(C)cc2)C1 (stereo not given),0.548 (inactive),0.806,-0.797,-4.56 (inactive),-1.42 (inactive),-1.98 (inactive)
CC(C)=CCCC(C)=CC(O)C1C=CC2C(=O)N(c3ccccc3)C(=O)C2N1Nc1ccccc1 (stereo not given),0.634 (inactive),0.828,-0.168,-3.67 (inactive),0.881 (inactive),0.352 (inactive)
CCCCCCc1nc(CCCc2cc3c(c(CCCCCC)n2)[Si](C(C)C)(C(C)C)OC3)cc2c1[Si](C(C)C)(C(C)C)OC2,-0.53 (inactive),-0.442,-2.33,-5.85 (inactive),0.28 (inactive),0.382 (inactive)
COC(=O)[C@@]1(Cc2ccccc2)[C@H]2c3cc(C(=O)N4CCCC4)n(C)c3C[C@H]2CN1C(=O)c1ccccc1,-0.0625 (inactive),0.46,-0.994,-5.7 (inactive),0.0684 (inactive),-0.0761 (inactive)
COCCOC(=O)N1C(=O)[C@@]2(c3cc(C#CCCO)ccc31)[C@H](c1ccc(O)cc1)N1[C@H](c3ccccc3)[C@H](c3ccccc3)OC(=O)[C@H]1[C@@H]2C(N)=O,0.599 (inactive),0.77,-0.662,-5.33 (inactive),-0.296 (inactive),-0.841 (inactive)
CC(C)N1CC=CC23O[C@@H]4C=CCOC(=O)[C@@H]4[C@H]2C(=O)N(CCO)[C@@H]3C1=O (stereo not given in full),-0.145 (inactive),-0.014,0.74,-2.98 (inactive),-0.514 (inactive),-0.419 (inactive)
O=C1[C@]2(CO)C=C(Br)[C@@H](C[C@@H]2c2ccccc2)[C@@]12CO2,-0.0567 (inactive),0.0525,0.808,-2.52 (inactive),-0.0932 (inactive),-0.0264 (inactive)
COCCOC(=O)N1C(=O)[C@@]2(c3cc(C#CCNC(N)=O)ccc31)[C@H](c1ccccc1OCCO)N1[C@H](c3ccccc3)[C@H](c3ccccc3)OC(=O)[C@H]1[C@@H]2C(N)=O,-0.0949 (inactive),0.467,-0.585,-2.6 (inactive),0.0842 (inactive),-0.266 (inactive)
O=C1C=CC(=O)[C@@H]2CC(COc3ccccc3)=C3[C@@H](CCc4ccccc4)OB(O)C[C@@H]3[C@H]12,-0.193 (inactive),0.433,-1.73,-5.92 (inactive),-0.042 (inactive),0.528 (inactive)
O=C1O[C@@H](c2ccccc2)[C@@H](c2ccccc2)N2[C@@H](c3ccc(OCCO)cc3)[C@]3(C(=O)Nc4ccccc43)[C@@H](C(=O)Nc3nc4ccccc4s3)[C@H]12,0.615 (inactive),0.841,-0.161,2.18 (inactive),-0.469 (inactive),-0.781 (inactive)
COC(=O)c1c(CC[C@@H](CO)NC(=O)N[C@@H](Cc2ccccc2)Cn2cc(C3(O)CCCCC3)nn2)oc(C(C)=O)c1C(=O)OC,0.295 (inactive),0.536,-2.48,-5.32 (inactive),-0.0682 (inactive),-0.145 (inactive)
COC(=O)[C@@]1(Cc2ccc(OC)cc2)[C@H]2c3cc(C(=O)N4CCCC4)n(CCc4c[nH]c5cc(F)ccc45)c3C[C@H]2CN1C(=O)c1ccccc1,1.31 (inactive),0.687,-1.66,0.828 (inactive),0.527 (inactive),0.598 (inactive)

Structure (SMILES),composite z-score [1],composite z-score [2],z-score [3],z-score [4],z-score [5],z-score [6]
COC(=O)c1ccc(OC)c(/C=C\CC(OC(C)=O)c2ccccc2)c1 (stereo not given),0.322 (inactive),0.501,0.0859,-2.35 (inactive),0.237 (inactive),0.328 (inactive)
O=C(O)[C@@]1(Cc2ccccc2)N=C(c2ccc(OCCCO)cc2)O[C@H]1c1ccccc1,0.213 (inactive),0.427,0.653,-5.03 (inactive),-0.294 (inactive),-0.224 (inactive)
O=C(NCc1ccccc1)[C@]1(CCS(=O)(=O)c2ccccc2)N=C(c2ccc(OCCCO)cc2)O[C@@H]1c1ccccc1,0.605 (inactive),0.678,-2.18,-1.13 (inactive),-0.362 (inactive),-0.255 (inactive)
CC(C)c1ccc(NN2C(C(O)c3cccc(O)c3)C=CC3C(=O)N(c4ccccc4)C(=O)C32)cc1 (stereo not given),0.305 (inactive),0.668,-0.0362,-4.3 (inactive),0.999 (inactive),0.88 (inactive)
CO[C@H]1O[C@H](CO)[C@@H](OC(=O)Nc2ccc(Oc3ccccc3)cc2)[C@H](OC(=O)Nc2ccccc2)[C@H]1OC(=O)Nc1ccccc1,1.21 (inactive),0.916,-2.21,-1.38 (inactive),-0.444 (inactive),-0.307 (inactive)
CCC[C@@H]1C=C(C(=O)O)[C@H](c2ccc(C)cc2)N1S(=O)(=O)c1ccc(C)cc1,-0.0617 (inactive),0.884,0.977,-3.27 (inactive),0.941 (inactive),1.34 (inactive)
CCN(CC)c1ccc(N2CC=CC34O[C@@H]5C=CCCOC(=O)C5[C@H]3C(=O)N(CCCCCO)[C@@H]4C2=O)cc1 (stereo not given in full),0.235 (inactive),-0.782,0.315,-5.22 (inactive),0.234 (inactive),0.711 (inactive)
CCOC(=O)C[C@H]1[C@H](OC(=O)c2ccc(-c3ccccc3)cc2)[C@@H](NC(=O)Cc2ccc(OC)cc2)c2cc(OCCCO)ccc2N1C(=O)c1ccc2ccccc2n1,-0.0562 (inactive),0.111,0.351,-2.51 (inactive),-0.42 (inactive),-0.0198 (inactive)
COc1ccc(C#Cc2ccc3c(c2)[C@]2(C(=O)N3)[C@H](C(=O)NC[C@H](O)c3ccccc3)[C@H]3C(=O)O[C@H](c4ccccc4)[C@H](c4ccccc4)N3[C@@H]2c2ccc(OCCO)cc2)cc1,-0.0969 (inactive),0.715,-1.06,-0.878 (inactive),0.63 (inactive),0.886 (inactive)
COCCOC(=O)N1C(=O)[C@@]2(c3cc(C#CC4=CCCCC4)ccc31)[C@H](C(=O)NC[C@H](O)c1ccccc1)[C@H]1C(=O)O[C@H](c3ccccc3)[C@H](c3ccccc3)N1[C@@H]2c1ccc(O)cc1,0.304 (inactive),0.744,-1.39,-0.485 (inactive),0.279 (inactive),0.475 (inactive)
O=C1O[C@@H](c2ccccc2)[C@@H](c2ccccc2)N2[C@@H](c3ccccc3OCCO)[C@]3(C(=O)Nc4ccc(C#CC5(O)CCCCCC5)cc43)[C@@H](C(=O)Nc3nc4ccccc4s3)[C@H]12,0.0985 (inactive),0.626,-2.16,2.1 (inactive),0.329 (inactive),0.288 (inactive)
COC(=O)[C@@]1(Cc2ccc(F)cc2)[C@H]2c3cc(C(=O)N(C)C)n(CCc4ccccn4)c3C[C@H]2CN1C(=O)c1ccccc1,0.258 (inactive),0.234,-1.21,-2.89 (inactive),-0.0308 (inactive),0.288 (inactive)
[N-]=[N+]=NCc1ccccc1C[C@]1(C(=O)NCCN2CCOCC2)N=C(c2ccc(OCCCO)cc2)O[C@H]1c1ccccc1N=[N+]=[N-],0.281 (inactive),0.614,-2.1,-1.02 (inactive),-0.2 (inactive),0.0241 (inactive)
Cc1cc(C)c(C(O)C2C=CC3C(=O)N(C)C(=O)C3N2Nc2ccccc2)c(C)c1 (stereo not given),-0.0222 (inactive),0.794,0.642,-2.71 (inactive),0.195 (inactive),-0.137 (inactive)
COc1ccc(CCNC(=O)[C@@H]2c3ccccc3C(=O)N(Cc3ccc(OC(F)(F)F)cc3)[C@H]2c2ccc(CO)cc2)cc1,0.987 (inactive),0.486,-0.756,-4.53 (inactive),-0.232 (inactive),-0.312 (inactive)
C=CCNC(=O)[C@@H]1[C@H]2C(=O)O[C@H](c3ccccc3)[C@H](c3ccccc3)N2[C@H](c2ccccc2OCCO)[C@@]12C(=O)Nc1ccc(C#CC3=CCCCC3)cc12,1.02 (inactive),0.691,-2.17,1.71 (inactive),0.0372 (inactive),0.464 (inactive)
Cc1ccc(S[C@]2(C(=O)O)CC(=O)N(C3Cc4ccccc4C3)[C@@H]2c2ccc(CO)cc2I)cc1,-0.33 (inactive),0.464,-0.111,-2.79 (inactive),0.229 (inactive),0.584 (inactive)
